Data as given in PubChem BioAssay (EPA / NIEHS).
Inconclusive results are not listed. Calls of active or inactive are those of the source. Rule for the calls, unless noted: active = hit-call score of the fitted dose curve at least 0.9, where 1 is the maximum; inactive = score below 0.9.

Columns and labels:
[1] = ATG_PPRE_CIS: Attagene CIS-FACTORIAL HepG2 Assay for human Peroxisome Proliferator-activated Response Element (PPRE) (AID 2282958); conditions: HepG2 PPRE cis-element reporter, Attagene transcription factor profiling; actives raise or lower the signal
Procedure, shortened: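 HepG2, transient MRTU transfection (cis promoter elements, endogenous TFs). 24 h dosing. RNA → oligo(dT) RT → PCR → 6-FAM primer extension → HpaI digest → CE. Bidirectional fit vs DMSO.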

[2] = ATG_RORE_CIS: Attagene CIS-FACTORIAL HepG2 Assay for human RAR-related Orphan Receptor Element (RORE) (AID 2282959); conditions: HepG2 Attagene cis-factorial RORE reporter, mRNA; actives raise or lower the signal
Procedure, shortened: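 Transient MRTU transfection of human HepG2 liver cells (FuGene 6); 24 h compound exposure; TriZol RNA, oligo(dT) RT, PCR, FAM labeling, HpaI cut, CE fragment analysis. DMSO = negative control/baseline.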

[3] = ATG_Sox_CIS: Attagene CIS-FACTORIAL HepG2 Assay for human SRY-box transcription factor (SOX) (AID 2282960); conditions: HepG2 Attagene cis-factorial SOX reporter, mRNA; actives raise or lower the signal
Procedure, shortened: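 Endogenous factor activity in human liver HepG2 cells carrying transfected cis-regulated reporter units. RNA taken 24 h post-dose, reverse-transcribed, PCR-amplified and sized by capillary electrophoresis. Gain or loss of signal fitted relative to DMSO.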

[4] = biological target: Transcription factor Sp1 (Homo sapiens) (UniProt P08047); assay: ATG_Sp1_CIS: Attagene CIS-FACTORIAL HepG2 Assay for human Specificity Protein 1 (Sp1) (AID 2282961); conditions: HepG2 Sp1 cis-reporter transcription, actives raise or lower the signal
Procedure, shortened: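 Transient MRTU-transfected HepG2, 24 h compound exposure. Total RNA → oligo(dT) RT → PCR of reporter → 6-FAM primer extension → HpaI digest → CE. Endpoint fitted both directions vs DMSO.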

[5] = ATG_SREBP_CIS: Attagene CIS-FACTORIAL HepG2 Assay for human Sterol Regulatory Element Binding (SREBP) (AID 2282962); conditions: HepG2 Attagene cis-factorial SREBP reporter, mRNA; actives raise or lower the signal
Procedure, shortened: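 Transfected HepG2 (cis-regulated reporter library, endogenous TFs) → compound 24 h → total RNA → oligo(dT) RT → reporter-specific PCR → FAM primer extension, HpaI cut → CE fluorescence. Fit bidirectional vs DMSO.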

[6] = biological target: Signal transducer and activator of transcription 3 (Homo sapiens) (UniProt P40763); assay: ATG_STAT3_CIS: Attagene CIS-FACTORIAL HepG2 Assay for human Signal Transducer and Activator of Transcription 3 (STAT3) (AID 2282963); conditions: HepG2, Attagene cis-factorial STAT3 reporter transcription; actives raise or lower the signal
Procedure, shortened: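 After a 24 h compound incubation, total RNA from MRTU-transfected HepG2 cells was converted to cDNA and reporter sequences PCR-amplified, labelled and profiled by capillary electrophoresis. Gain and loss of signal were referenced to DMSO.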

[7] = ATG_TA_CIS: Attagene CIS-FACTORIAL HepG2 Assay for human TA Basal Promoter (AID 2282964); conditions: HepG2 Attagene CIS-factorial TA basal promoter reporter; actives raise or lower the signal
Procedure, shortened: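 HepG2 cells transiently transfected with multiplexed cis-promoter reporter units, dosed 24 h. Reporter mRNA measured by RT-PCR, 6-FAM labelling, HpaI digestion and capillary electrophoresis; bidirectional fit versus DMSO baseline, serving as background control.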

[8] = ATG_TCF_b_cat_CIS: Attagene CIS-FACTORIAL HepG2 Assay for human T-Cell-Factor with beta-catenin (TCF/b-cat) (AID 2282965); conditions: HepG2 TCF/beta-catenin cis-reporter transcription, actives raise or lower the signal
Procedure, shortened: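 Measured: reporter mRNA in HepG2 transiently transfected with cis-promoter reporter units, 24 h after chemical addition. Fitting was bidirectional, DMSO as negative control.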

[9] = ATG_TAL_CIS: Attagene CIS-FACTORIAL HepG2 Assay for human TAL Basal Promoter (AID 2282966); conditions: HepG2 Attagene cis-factorial TAL promoter reporter; actives raise or lower the signal;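 note: background control endpoint measuring basal TAL promoter reporter mRNA not a specific factor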
Procedure, shortened: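 Fluorescence of labelled reporter cDNA fragments, resolved by capillary electrophoresis, gave the readout. Human HepG2 liver cells carried transiently transfected cis-element reporter units and were treated for 24 hours; activity was fitted bidirectionally against DMSO.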

[10] = ATG_TGFb_CIS: Attagene CIS-FACTORIAL HepG2 Assay for human Transforming Growth Factor (TGF) (AID 2282967); conditions: HepG2 Attagene CIS TGFb reporter, mRNA transcription; actives raise or lower the signal
Procedure, shortened: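 HepG2 cells transiently transfected with cis-promoter-driven multiplexed reporter units; 24 h compound exposure. Reporter mRNA measured by RT-PCR, 6-FAM labeling, HpaI digestion and capillary electrophoresis; bidirectional fit versus DMSO baseline.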

[11] = biological target: Nuclear receptor subfamily 1 group I member 3 (Homo sapiens) (UniProt Q14994); assay: ATG_CAR_TRANS: Attagene TRANS-FACTORIAL HepG2 Assay for human Constitutive Androstane Receptor (CAR) (AID 2282969; active = hit-call score of the fitted dose curve at least 0.9, where 1 is the maximum;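 note: activators raise reporter mRNA above DMSO so AC50 marks induction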); conditions: HepG2 Attagene TRANS-FACTORIAL CAR reporter
Procedure, shortened: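 Readout is reporter mRNA induction, quantified by fluorescent primer extension and capillary electrophoresis after RT-PCR. Cells were HepG2 transiently carrying chimeric NR-Gal4 constructs with GAL4-UAS reporters, treated for 24 h; activity scored upward from DMSO.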

[12] = biological target: Estrogen receptor (Homo sapiens) (UniProt P03372); assay: ATG_ERa_TRANS: Attagene TRANS-FACTORIAL HepG2 Assay for human Estrogen Receptor alpha (ERa) (AID 2282970; active = hit-call score of the fitted dose curve at least 0.9, where 1 is the maximum); conditions: HepG2 Attagene TRANS ERa GAL4 reporter, mRNA
Procedure, shortened: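 Human liver HepG2, transient transfection of multiple GAL4-UAS reporter units; TRANS format (exogenous NR-Gal4 chimera). 24 h dosing. Readout: reporter mRNA, RT-PCR, 6-FAM primer extension, HpaI digest, capillary electrophoresis. Positive direction vs DMSO.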

[13] = biological target: X-box-binding protein 1 (Homo sapiens) (UniProt P17861); assay: ATG_Xbp1_CIS: Attagene CIS-FACTORIAL HepG2 Assay for human X-box Binding Protein 1 (XBP1) (AID 2282972); conditions: HepG2 XBP1 cis-element reporter, Attagene multiplex; actives raise or lower the signal
Procedure, shortened: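 HepG2, transient MRTU transfection (cis-promoter driven), 24 h compound exposure. Total RNA → oligo(dT) RT → PCR → 6-FAM labeling → HpaI cut → CE. Bidirectional fit vs DMSO.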

[14] = ATG_M_19_TRANS: Attagene TRANS-FACTORIAL HepG2 Assay for M19 Transcription Factor (Internal Marker) (AID 2282974; active = hit-call score of the fitted dose curve at least 0.9, where 1 is the maximum); conditions: HepG2 Attagene TRANS-FACTORIAL M19 internal marker reporter
Procedure, shortened: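 Fluorescence of 6-FAM-labelled reporter cDNA fragments, separated by capillary electrophoresis, served as the readout. These derived from HepG2 cells carrying transfected GAL4-UAS reporter units after 24 h dosing, with DMSO as negative control.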

[15] = biological target: Estrogen-related receptor gamma (Homo sapiens) (UniProt P62508); assay: ATG_ERRg_TRANS: Attagene TRANS-FACTORIAL HepG2 Assay for human Estrogen-Related Receptor gamma (ERRg) (AID 2282977; active = hit-call score of the fitted dose curve at least 0.9, where 1 is the maximum;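 note: hits increase reporter signal over DMSO so potencies reflect activators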); conditions: HepG2 Attagene TRANS reporter, ERRg transactivation
Procedure, shortened: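 Transient HepG2 transfectants, 24 h compound exposure, GAL4-UAS reporter mRNA by RT-PCR/6-FAM labelling/capillary electrophoresis; positive direction vs DMSO.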

[16] = ATG_PXRE_CIS: Attagene CIS-FACTORIAL HepG2 Assay for human Pregnane X Receptor Element (PXRE) (AID 2282957); conditions: HepG2 Attagene CIS-FACTORIAL PXRE reporter, mRNA; actives raise or lower the signal
Procedure, shortened: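 Transfect HepG2 with MRTUs (cis promoter elements); dose chemical, incubate 24 h; isolate RNA, RT with oligo(dT), PCR, 6-FAM label, HpaI cut, CE. Gain/loss fit vs DMSO.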

[17] = ATG_GAL4_TRANS: Attagene TRANS-FACTORIAL HepG2 Assay for GAL4 (Internal Marker) (AID 2282976; active = hit-call score of the fitted dose curve at least 0.9, where 1 is the maximum); conditions: HepG2 Attagene TRANS GAL4 internal marker reporter
Procedure, shortened: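 First, HepG2 cells were transfected with reporter units under GAL4-UAS control. Next, they were treated with chemical for 24 h. Finally, RNA was reverse-transcribed, PCR-amplified, FAM-labelled and resolved by capillary electrophoresis, with induction scored against DMSO.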

[18] = ATG_VDRE_CIS: Attagene CIS-FACTORIAL HepG2 Assay for human Vitamin D Receptor Element (VDRE) (AID 2282968); conditions: HepG2 VDRE cis-reporter transcription, actives raise or lower the signal
Procedure, shortened: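 In transiently transfected HepG2 liver cells, gain or loss of reporter mRNA after 24 h exposure is scored relative to DMSO, using fluorescence detection by capillary electrophoresis of RT-PCR products.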

Measured: AC50

Chain of Transcription factor Sp1 (Homo sapiens) (P08047 whole entry, looked up): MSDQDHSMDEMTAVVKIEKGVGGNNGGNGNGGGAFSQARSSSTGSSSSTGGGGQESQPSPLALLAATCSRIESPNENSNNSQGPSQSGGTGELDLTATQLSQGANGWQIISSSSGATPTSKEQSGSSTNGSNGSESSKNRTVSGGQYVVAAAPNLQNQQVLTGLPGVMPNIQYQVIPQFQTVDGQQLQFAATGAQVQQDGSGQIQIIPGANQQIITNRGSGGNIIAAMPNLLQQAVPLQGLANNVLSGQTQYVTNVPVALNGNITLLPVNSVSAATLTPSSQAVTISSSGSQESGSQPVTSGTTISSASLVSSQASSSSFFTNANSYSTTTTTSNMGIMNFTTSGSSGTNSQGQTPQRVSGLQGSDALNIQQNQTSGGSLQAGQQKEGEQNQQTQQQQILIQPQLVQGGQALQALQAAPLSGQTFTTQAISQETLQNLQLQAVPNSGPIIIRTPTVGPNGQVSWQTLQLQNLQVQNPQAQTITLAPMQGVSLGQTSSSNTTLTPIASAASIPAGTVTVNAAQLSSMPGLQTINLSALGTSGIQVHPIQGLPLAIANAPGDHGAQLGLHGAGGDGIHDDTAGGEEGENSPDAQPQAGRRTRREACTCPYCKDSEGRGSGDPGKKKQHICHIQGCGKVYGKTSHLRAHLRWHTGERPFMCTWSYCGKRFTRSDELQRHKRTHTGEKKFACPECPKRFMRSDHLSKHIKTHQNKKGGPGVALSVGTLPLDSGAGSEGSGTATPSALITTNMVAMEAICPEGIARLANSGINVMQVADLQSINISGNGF
Chain of Signal transducer and activator of transcription 3 (Homo sapiens) (P40763 whole entry, looked up): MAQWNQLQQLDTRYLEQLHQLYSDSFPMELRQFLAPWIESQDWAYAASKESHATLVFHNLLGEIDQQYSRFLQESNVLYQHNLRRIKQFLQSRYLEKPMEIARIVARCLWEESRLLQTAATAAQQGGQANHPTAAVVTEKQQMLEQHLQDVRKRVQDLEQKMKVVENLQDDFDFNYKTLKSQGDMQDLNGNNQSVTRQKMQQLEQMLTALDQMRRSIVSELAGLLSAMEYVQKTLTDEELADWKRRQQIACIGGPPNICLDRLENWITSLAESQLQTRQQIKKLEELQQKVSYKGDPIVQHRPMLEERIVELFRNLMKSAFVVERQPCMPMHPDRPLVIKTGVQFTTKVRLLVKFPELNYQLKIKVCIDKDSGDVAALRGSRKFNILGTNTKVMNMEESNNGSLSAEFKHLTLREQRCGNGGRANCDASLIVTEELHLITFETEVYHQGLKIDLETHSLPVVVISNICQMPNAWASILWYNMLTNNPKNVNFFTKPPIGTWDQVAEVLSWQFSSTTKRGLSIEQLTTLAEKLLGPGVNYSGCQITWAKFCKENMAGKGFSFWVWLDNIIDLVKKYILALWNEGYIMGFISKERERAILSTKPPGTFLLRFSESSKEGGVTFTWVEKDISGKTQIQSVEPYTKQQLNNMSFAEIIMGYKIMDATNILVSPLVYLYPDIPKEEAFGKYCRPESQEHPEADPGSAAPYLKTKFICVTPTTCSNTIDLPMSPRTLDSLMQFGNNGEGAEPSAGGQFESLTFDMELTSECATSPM
Chain of X-box-binding protein 1 (Homo sapiens) (P17861 whole entry, looked up): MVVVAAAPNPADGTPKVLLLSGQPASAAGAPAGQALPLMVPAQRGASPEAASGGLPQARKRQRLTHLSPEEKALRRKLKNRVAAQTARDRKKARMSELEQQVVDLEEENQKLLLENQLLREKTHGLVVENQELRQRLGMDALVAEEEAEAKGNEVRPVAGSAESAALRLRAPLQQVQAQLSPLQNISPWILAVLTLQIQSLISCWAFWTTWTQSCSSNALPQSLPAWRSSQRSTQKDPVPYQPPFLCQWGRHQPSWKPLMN
Chain of Nuclear receptor subfamily 1 group I member 3 (Homo sapiens) (Q14994 whole entry, looked up, the tested form may be a part): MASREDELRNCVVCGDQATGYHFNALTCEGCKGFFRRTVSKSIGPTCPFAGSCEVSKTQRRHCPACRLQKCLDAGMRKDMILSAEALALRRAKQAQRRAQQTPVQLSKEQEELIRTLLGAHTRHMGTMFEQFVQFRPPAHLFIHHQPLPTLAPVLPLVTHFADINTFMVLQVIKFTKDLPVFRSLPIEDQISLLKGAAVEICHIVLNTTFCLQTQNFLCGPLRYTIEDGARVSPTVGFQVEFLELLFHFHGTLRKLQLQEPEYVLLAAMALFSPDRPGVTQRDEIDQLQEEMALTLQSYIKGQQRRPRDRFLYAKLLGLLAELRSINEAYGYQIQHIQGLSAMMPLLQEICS
Chain of Estrogen receptor (Homo sapiens) (P03372 whole entry, looked up, the tested form may be a part): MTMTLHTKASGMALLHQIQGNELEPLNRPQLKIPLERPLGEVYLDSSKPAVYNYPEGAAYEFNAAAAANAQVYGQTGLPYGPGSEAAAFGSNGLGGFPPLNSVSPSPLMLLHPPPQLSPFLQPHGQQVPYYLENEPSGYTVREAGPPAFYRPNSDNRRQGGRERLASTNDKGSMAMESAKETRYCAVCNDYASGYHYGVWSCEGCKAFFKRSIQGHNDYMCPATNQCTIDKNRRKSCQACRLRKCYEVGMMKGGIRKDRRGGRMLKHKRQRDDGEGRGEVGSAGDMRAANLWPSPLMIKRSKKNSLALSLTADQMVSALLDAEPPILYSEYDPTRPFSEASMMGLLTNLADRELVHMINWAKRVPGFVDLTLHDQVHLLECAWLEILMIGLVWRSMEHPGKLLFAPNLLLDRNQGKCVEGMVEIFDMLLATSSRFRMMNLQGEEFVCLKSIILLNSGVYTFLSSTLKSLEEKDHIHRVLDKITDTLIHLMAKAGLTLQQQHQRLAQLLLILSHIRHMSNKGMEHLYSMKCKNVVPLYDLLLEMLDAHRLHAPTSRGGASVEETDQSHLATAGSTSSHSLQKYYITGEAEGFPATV
Chain of Estrogen-related receptor gamma (Homo sapiens) (P62508 whole entry, looked up, the tested form may be a part): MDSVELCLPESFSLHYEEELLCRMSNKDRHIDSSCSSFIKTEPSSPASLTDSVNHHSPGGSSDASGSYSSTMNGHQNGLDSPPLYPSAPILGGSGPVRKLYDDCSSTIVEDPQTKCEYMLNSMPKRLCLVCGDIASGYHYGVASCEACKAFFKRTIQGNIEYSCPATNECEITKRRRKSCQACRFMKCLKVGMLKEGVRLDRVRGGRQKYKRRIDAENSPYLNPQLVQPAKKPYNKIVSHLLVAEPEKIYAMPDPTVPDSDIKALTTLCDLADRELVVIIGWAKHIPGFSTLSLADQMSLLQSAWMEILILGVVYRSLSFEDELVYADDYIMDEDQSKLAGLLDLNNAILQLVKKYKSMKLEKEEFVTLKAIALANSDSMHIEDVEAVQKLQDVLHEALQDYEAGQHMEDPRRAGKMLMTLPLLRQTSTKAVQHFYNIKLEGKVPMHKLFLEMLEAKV

O=C(NS(=O)(=O)/C=C/c1ccccc1)c1ccc(F)cc1Cl
inactive: [1] | [2] | [3] | [4] | [5] | [6] | [7] | [8] | [9] | [10] | [11] | [12] | [13] | [14] | [15]

O=C(O)c1cccc(N(Cc2cccnc2)c2ccc(OC(F)F)c(OC(F)F)c2)c1
inactive: [2] | [3] | [4] | [5] | [6] | [7] | [9] | [10] | [13] | [17] | [15]
active: [16] 26.2 µM | [1] 25.1 µM | [8] 100 µM

CCN(C(=O)c1cc(C)cc(OC[C@H](C)Nc2ccncc2)c1)C(C)C
active: [16] 4.97 µM | [5] 18.2 µM
inactive: [3] | [4] | [6] | [7] | [8] | [9] | [10] | [11] | [13]

CCOCCOCCOCCO
inactive: [2] | [3] | [4] | [5] | [6] | [7] | [8] | [9] | [10] | [18] | [13] | [14] | [17]

CCOC(=O)CC(CC(=O)OCC)(OC(C)=O)C(=O)OCC
active: [16] 27.3 µM
inactive: [2] | [3] | [4] | [5] | [6] | [7] | [8] | [9] | [10] | [18] | [11] | [13] | [14]

O=P(OC(CCl)CCl)(OC(CCl)CCl)OC(CCl)CCl
active: [5] 24.4 µM | [6] 188 µM | [8] 100 µM | [13] 100 µM
inactive: [1] | [3] | [4] | [7] | [9] | [10] | [12] | [17]

O=C(O)c1cc(N=Nc2ccc(S(=O)(=O)Nc3ccccn3)cc2)ccc1O
inactive: [1] | [2] | [3] | [4] | [5] | [6] | [7] | [8] | [9] | [10] | [18] | [13] | [14] | [17]

Cn1c(=O)cc(Oc2ccc(F)cc2F)c2cnc(NCC(C)(C)O)nc21
active: [8] 56.9 µM
inactive: [1] | [2] | [3] | [4] | [5] | [6] | [7] | [9] | [10] | [12] | [13] | [14]
